The results in this text go back to PubChem BioAssay (NCI).

This is part of a sample that, as a whole, favours compounds with a hit. Of some 83,000 tested, about 20% had one in any assay.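 Growth was measured after 48 h exposure to one concentration of compound in 96-well plates. Values under 10 count as active.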 Values without a mark were called inactive. The source made the active and inactive calls.

Test systems include DU-145 prostate; K-562 leukemia; MALME-3M melanoma; MDA-MB-231 breast; RXF 393 renal; SF-268 CNS; SF-295 CNS; SF-539 CNS; UACC-257 melanoma; M14 melanoma; HCT-15 colon; HT29 colon; SNB-75 CNS; SNB-19 CNS; U251 CNS; PC-3 prostate; SK-MEL-5 melanoma; UACC-62 melanoma; LOX IMVI melanoma; SK-MEL-28 melanoma.
Holding throughout (experiment): NCI-60 one-dose screen, 48 h (100 = growth as untreated, 0 = no growth, -100 = all killed)
Holding throughout (settings): 10 µM unless noted

For `O=C(Nc1ccc(OS(=O)(=O)c2ccc(F)cc2)cc1)C1CCCCCC1`, the growth in the assay with DU-145 prostate was 90.6%; with K-562 leukemia it was 55.4%; with MALME-3M melanoma, 99.6%; with MDA-MB-231 breast, 82.7%; in the assay with RXF 393 renal, 105%; in the assay with SF-268 CNS, 88.2%. Besides, the growth was 98% in the assay on SF-295 CNS; 89.7% in the assay with SF-539 CNS; 93.9% in the assay with UACC-257 melanoma; 85.9% with M14 melanoma; 54.7% with HCT-15 colon; 31.6% in the assay with HT29 colon. The growth with SNB-75 CNS was 102%; with SNB-19 CNS, 89.4%; in the assay on U251 CNS it was 72.9%; in the assay with PC-3 prostate, 88.3%; with SK-MEL-5 melanoma it was 71.9%; with UACC-62 melanoma, 85.5%. The growth with LOX IMVI melanoma is 86.7%; in the assay on SK-MEL-28 melanoma, 109%.
In the case of `CCCCCCCCCCCCCCCCCCOc1ccccc1CC(=O)OCC[N+](C)(C)C`, the growth in the assay on DU-145 prostate was 36.1%; in the assay on K-562 leukemia, 18.6%; in the assay with MALME-3M melanoma, 26.9%; in the assay with MDA-MB-231 breast, -2.29% (active); in the assay with RXF 393 renal, -54% (active); with SF-268 CNS, 15%. For the same compound, the growth is 45.8% in the assay with SF-295 CNS; 21.3% in the assay on SF-539 CNS; 22.3% with UACC-257 melanoma; 6.22% (active) in the assay on M14 melanoma; 57.5% in the assay with HCT-15 colon; 8.73% (active) in the assay with HT29 colon. Also, the growth in the assay with SNB-75 CNS was -16.4% (active); in the assay with SNB-19 CNS, 29.9%; in the assay on U251 CNS, -76.6% (active); in the assay with PC-3 prostate, 5.84% (active); with SK-MEL-5 melanoma it was 25.3%; in the assay on UACC-62 melanoma, 18.6%. Further, the growth was 29.3% in the assay on LOX IMVI melanoma and 64.8% in the assay with SK-MEL-28 melanoma.
Turning to `O=C(c1ccncc1)N1N=C(c2ccc(Cl)cc2)C[C@H]1c1cn(-c2ccccc2)nc1-c1ccccc1`, the growth was 99.8% with DU-145 prostate; 90.5% in the assay with K-562 leukemia; 108% in the assay with MALME-3M melanoma; 69.6% in the assay with MDA-MB-231 breast; 87.6% in the assay with RXF 393 renal; 89.4% in the assay on SF-268 CNS. The growth in the assay with SF-295 CNS was 78.8%; with SF-539 CNS, 81.2%; in the assay on UACC-257 melanoma, 89.6%; with M14 melanoma it was 107%; with HCT-15 colon, 82.4%; with HT29 colon, 104%. Also, the growth with SNB-75 CNS is 72.7%; with SNB-19 CNS, 88.6%; in the assay on U251 CNS, 61.1%; in the assay with PC-3 prostate, 79.5%; in the assay on SK-MEL-5 melanoma, 90.7%; in the assay on UACC-62 melanoma it was 91.7%. Moreover, the results for the growth with LOX IMVI melanoma and with SK-MEL-28 melanoma were 79.9% and 96%, respectively.
Regarding `O=C(CSc1nc2sc3c(c2c(=O)n1-c1ccccc1)CCCCC3)N/N=C/c1cccc([N+](=O)[O-])c1`, the growth is 16.5% with DU-145 prostate; 56.3% in the assay with K-562 leukemia; 74.6% with MALME-3M melanoma; 51.1% in the assay with MDA-MB-231 breast; 61.5% with RXF 393 renal; 44.3% in the assay with SF-268 CNS. Besides, the growth in the assay with SF-295 CNS was 76.3%; in the assay with SF-539 CNS it was 0.0053% (active); in the assay on UACC-257 melanoma, 66.1%; in the assay with M14 melanoma it was 71.1%; in the assay with HCT-15 colon, 53.8%; in the assay with HT29 colon, 32.3%. Also, the growth with SNB-75 CNS is 6.05% (active); with SNB-19 CNS it was 83.6%; in the assay on U251 CNS it was 49.1%; with PC-3 prostate it was 38.5%; with SK-MEL-5 melanoma, 67.6%; in the assay with UACC-62 melanoma it was 65.9%. In addition, the growth in the assay with LOX IMVI melanoma was 76.5%; with SK-MEL-28 melanoma, 74%.
Turning to `CC/C=C\C[C@H](O)C/C=C1/C(=O)C=C[C@@H]1C/C=C\CCCC(=O)N(C)C`, the growth in the assay on DU-145 prostate was 16.4%; with K-562 leukemia it was 5.58% (active); in the assay with MALME-3M melanoma, 8.29% (active); in the assay with MDA-MB-231 breast it was 18.3%; in the assay on RXF 393 renal, -65.1% (active); with SF-268 CNS, 16.6%. In addition, the growth in the assay on SF-295 CNS was -1.42% (active); in the assay with SF-539 CNS, 14.7%; in the assay on UACC-257 melanoma, -9.75% (active); in the assay on M14 melanoma it was 5.92% (active); in the assay on HCT-15 colon it was -21.8% (active); in the assay with HT29 colon it was -71.5% (active). The growth with SNB-75 CNS is 72.2%; in the assay with SNB-19 CNS, 27.1%; in the assay on U251 CNS, -31% (active); in the assay with PC-3 prostate, 2.37% (active); in the assay with SK-MEL-5 melanoma, -88.6% (active); in the assay with UACC-62 melanoma it was -31.6% (active). Besides, the growth in the assay on LOX IMVI melanoma was -84.3% (active); with SK-MEL-28 melanoma, 21.5%.
Regarding `COc1ccc(-c2ccc(=O)oc2-c2cc(OC)c(OC)c(OC)c2)cc1O`, the growth with DU-145 prostate is -53.4% (active); in the assay with K-562 leukemia, -25.7% (active); with MALME-3M melanoma it was 54.1%; in the assay with MDA-MB-231 breast, 15.9%; in the assay with RXF 393 renal, 3.35% (active); with SF-268 CNS, 5.78% (active). In addition, the growth is -21.7% (active) in the assay on SF-295 CNS; -19.2% (active) in the assay on SF-539 CNS; 25.1% in the assay with UACC-257 melanoma; -32.6% (active) with M14 melanoma; 12.1% in the assay with HCT-15 colon; -24% (active) with HT29 colon. Also, the growth with SNB-75 CNS is 38.8%; with SNB-19 CNS, 25.3%; in the assay with U251 CNS it was 19.8%; in the assay on PC-3 prostate, 36.9%; in the assay with SK-MEL-5 melanoma it was -55.5% (active); with UACC-62 melanoma it was 34.7%. The values for the growth with LOX IMVI melanoma and in the assay with SK-MEL-28 melanoma were 17.8% and 47.4%, respectively.
With `CN(C)S(=O)(=O)c1cccc(C(=O)Nc2nc(-c3ccc(F)c(F)c3)cs2)c1`, the growth in the assay with DU-145 prostate was 70.7%; in the assay with K-562 leukemia, 39.4%; with MALME-3M melanoma, 90.9%; in the assay with MDA-MB-231 breast, 69.4%; in the assay with RXF 393 renal it was 55.1%; in the assay on SF-268 CNS it was 88.9%. Also, the growth in the assay on SF-295 CNS is 49.3%; with SF-539 CNS it was 66.4%; in the assay with UACC-257 melanoma, 42.5%; with M14 melanoma, 60.8%; with HCT-15 colon, 61.3%; in the assay on HT29 colon, 74.3%. Further, the growth with SNB-75 CNS is 75.5%; with SNB-19 CNS, 92%; in the assay on U251 CNS, 55.1%; in the assay on PC-3 prostate it was 39.1%; in the assay with SK-MEL-5 melanoma it was 2.37% (active); in the assay with UACC-62 melanoma it was 45.9%. Further, the growth was 71.9% in the assay with LOX IMVI melanoma and 102% in the assay with SK-MEL-28 melanoma.
For `CC1CCc2c(C(=O)Nc3ncc(Cc4cccc([N+](=O)[O-])c4)s3)csc2C1` (stereo not given), the growth in the assay with DU-145 prostate is 18%; in the assay with K-562 leukemia it was 23.8%; in the assay on MALME-3M melanoma, 51%; in the assay on MDA-MB-231 breast it was 23.6%; with RXF 393 renal it was -24.1% (active); in the assay with SF-268 CNS, 43.9%. In addition, the growth with SF-295 CNS is 14.3%; with SF-539 CNS, -7.87% (active); in the assay on UACC-257 melanoma it was 52%; in the assay with M14 melanoma, 6.98% (active); in the assay with HCT-15 colon it was 26.2%; in the assay on HT29 colon, 14.9%. Besides, the growth in the assay on SNB-75 CNS was -14.6% (active); with SNB-19 CNS it was 31.8%; with U251 CNS it was 26.9%; with PC-3 prostate, 35.7%; in the assay with SK-MEL-5 melanoma it was 21.1%; in the assay on UACC-62 melanoma, 13.9%. Also, the growth in the assay with LOX IMVI melanoma was 20%; in the assay with SK-MEL-28 melanoma, 60.7%.
